We go through 94 compounds from PubChem BioAssay AID1345082 (National Center for Advancing Translational Sciences (NCATS), 2018).

Structures are written as SMILES. In all, about 94,000 compounds went through this assay and about 4,000 (4.3%) were called active. A call without a number means that no potency is given here. Not shown: some 29% with an inconclusive outcome. This is one part of a sample in which actives are shown more often than they occur. Calls come from the whole dose curve; as a rule, active = well fitted inhibition curve with a large enough effect; inconclusive = small, poorly fitted or top-dose-only effect; inactive = no such curve, though single readings can be large or run the other way.
Potency is the fitted concentration of half-maximal effect.

This test can be described thus: Cytotoxic Profiling in NIH 3T3 Cell Line of Diverse Libraries Using Quantitative High-Throughput Screening. Note: nearly all actives have a fitted effect of over 55% in size. The settings on record: NIH 3T3 viability, CellTiter-Glo ATP luminescence, 48-72 h; series mostly up to 96.7 µM. The method in brief:
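ATP-dependent luminescence (CellTiter-Glo) served as the viability signal for NIH 3T3 cells treated with compound for 48 or 72 hr at 37 °C.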
In the case of `O=C1CCN(C(=O)c2ccc3ccccc3n2)CCCCCCN1`, the Potency entry is “inactive”.

As to `Cc1nc(-c2ccccc2OC2CN(C(=O)c3ccnn3C)C2)no1`, the Potency result is “inactive”. Then `COc1ccccc1N1CCN(C(=O)CCc2conc2-c2ccccc2F)CC1`, with “inactive”. As for `Cc1cccc(-c2cccc(CN3CCC(NC(=O)Cc4ccc(F)cc4)CC3)c2)c1`, the Potency is 28.2 µM (active). Then `CC(=O)N1Cc2ccccc2CC2(CCN(Cc3cccnc3)CC2)C1`, with “inactive”; and `Cc1ccccc1S(=O)(=O)N1CCC2(CC1)CC(OCC1CC1)CCO2` (centres undefined), with “inactive”. To `Cc1noc2c(N3CCC(c4ccccc4)CC3)cc(-c3cccnc3)nc12` belongs “inactive”; to `O=C(Cc1ccc(F)cc1)NC1CCN(c2cn[nH]c(=O)c2)CC1`, “inactive”. To `O=C(NC1CCCCC1)N1CCCCCC1c1nc(-c2cccnc2)no1` (centres undefined) belongs “inactive”.

For the compound `CN1c2cc(C(=O)Nc3ccc(F)cc3)ccc2C(=O)N2CCCCC21` (centres undefined), the Potency result is “inactive”. In the case of `COc1ccc(-c2cc(C(=O)NCC#N)c3cnn(C)c3n2)cc1`, the Potency was 15.8 µM (active).

Regarding `O=C(NCCOc1ccccc1)c1nc2c(o1)CCN(CC1CCCCC1)CC2`, the Potency was 79.4 µM (active). With `O=C1CCN(C2CCCC2)CCOCCN1`, the Potency result is “inactive”. To `CC(C)OCCCNC(=O)C1Cn2cccc2C(=O)N1C` (centres undefined) belongs “inactive”.

On to `Cc1c[nH]c(CN2CCCC(CCc3ccc(F)cc3F)C2)c(C)c1=O` (centres undefined), for which the Potency was 50.1 µM (active). To `COc1ccc(C(=O)N2CCCC(C(=O)N3CCCC(c4nc5ccncc5[nH]4)C3)C2)cc1` (centres undefined) belongs “inactive”; to `O=C(NCc1ccncc1)C1CC(=O)N(c2n[nH]c3ccccc23)C1` (centres undefined), “inactive”; to `CCOc1ccc(C(=O)N2C[C@@H](CO)[C@H](c3ccncc3)C2)cc1`, “inactive”. To `O=C([C@@H]1C[C@H](Oc2ccccc2)CN1S(=O)(=O)c1cccnc1)N1CCCC1` belongs “inactive”; to `O=C(NCc1cccnc1)C1CCC(=O)N1C1CCNCC1` (centres undefined), “inactive”. As to `CCCc1nc(NCC(c2ccccn2)N2CCOCC2)c2cnn(C)c2n1` (centres undefined), the Potency entry was “inactive”. To `Cc1cc(Cn2cc3c4c(cccc42)[C@H](CC(C)C)N[C@H](C(=O)N2CCCCCC2)C3)no1` belongs 31.6 µM (active).

As for `COc1ccc(F)cc1S(=O)(=O)N1[C@@H]2CC[C@H]1CC(NC(=O)c1ccc(F)cc1)C2` (some centres undefined), the Potency entry is “inactive”. To `O=C(NCc1ccc2c(c1)OCO2)c1noc(-c2ccc(F)cc2)n1` belongs “inactive”; to `COc1cccc(-c2cc(C(=O)N3CCN(C(C)=O)CC3)c3cnn(C)c3n2)c1`, “inactive”; to `Cc1noc(C)c1[S+](=O)([O-])N1CCC2(CC(C(C)C)=NO2)C1` (centres undefined), “inactive”. Regarding `CC(C)(C)n1nnnc1C1CC2(CCOCC2)C(=O)N1Cc1ccc(F)cc1` (centres undefined), the Potency result is “inactive”. To `O=C(NCc1cccc(F)c1)C1CN(c2ccccc2)C(=O)N1` (centres undefined) belongs “inactive”. To `O=C(Nc1cc(F)ccc1F)N1CCC(Oc2ncccc2C(=O)N2CCCCC2)C1` (centres undefined) belongs “inactive”; to `O=C(O)CCn1ncc2cc(OC3CCN(C(=O)C4CCCC4)CC3)ccc21`, 44.7 µM (active); to `Cc1cccc(S(=O)(=O)N2CCC(n3cnnc3C(C)C)CC2)c1`, “inactive”. Then `Cc1ccc(C(=O)NC2CCN(c3ccc4nnc(C)n4n3)C2)cc1` (centres undefined), with “inactive”; and `CC(C)(C)c1csc(NC(=O)c2ccc3c(c2)OCCN(C2CCC2)C3)n1`, with 79.4 µM (active). Regarding `CC(C)Nc1ncc(C(=O)NC2CCCN(CCc3ccccc3)C2)cn1` (centres undefined), the Potency result was “inactive”. Turning to `CC(=O)N1CCC(N2CCC[C@H]2c2nc(-c3ccc(-c4cncnc4)nc3)no2)CC1`, the Potency result was “inactive”. `Cc1ncccc1C(=O)N1CC2CC(C1)[C@H]1CCCC(=O)N1C2` (some centres undefined): the Potency entry was “inactive”. Then `Cc1ccc(C2Cn3nnc(-c4noc(-c5ccccc5C)n4)c3CO2)cc1` (centres undefined), with “inactive”; and `COc1ccc(-c2ncc3c(n2)OCCN(Cc2ccccc2)C3=O)cn1`, with 35.5 µM (active); and `COc1ccc2ccc(OCc3nc(C(=O)N4CCC(=O)NCC4C)co3)cc2c1` (centres undefined), with “inactive”.

With `CC1CCC2(CC1)OCC(C(=O)NCc1ccc3c(c1)OCO3)N2C(=O)c1ccccc1F` (centres undefined), the Potency is 20 µM (active). Then `O=C(NCCc1ccc(Cl)cc1)c1ccc2oc(-c3cccnc3)nc2c1`, with “inactive”; and `COc1ccccc1-c1cc(C(=O)NCc2ccccn2)nn2cnnc12`, with “inactive”. With `O=C(NCC1CC1)c1nc2c(o1)CCN(CCc1ccccc1)CC2`, the Potency result is “inactive”. To `Cc1ccc(C)c(NC(=O)C2CC(=O)N(c3n[nH]c4cc(Br)ccc34)C2)c1` (centres undefined) belongs “inactive”. Then `COC[C@@H]1CN(Cc2ccccn2)C[C@H]1C(=O)N(C)C`, with “inactive”.

`O=c1n(CCN2CCN([S+](=O)([O-])c3cccs3)CC2)nc2n1CCCC2`: the Potency result is “inactive”.

`CC(=O)N1CCN(c2cc(-c3noc([C@@H]4CCCN4C4CCC4)n3)ccn2)CC1`: the Potency result was “inactive”. To `COCCN1CCCN(C(=O)c2ccccc2Cl)c2ccccc21` belongs “inactive”.

As for `CNC(=O)[C@@H]1CN(C(=O)c2cccc(OC)c2)C[C@H]1COC`, the Potency entry was “inactive”. To `CC(=O)N1CCN(C(=O)c2ccccc2N2CCOCC2)CC(O)C1` (centres undefined) belongs “inactive”; to `O=C(CN1C(=O)NC2(CCCCC2)C1=O)Nc1cccc(Br)c1`, “inactive”; to `COc1nccnc1NC1CCN(C(=O)CCc2ccccc2)CC1`, “inactive”. Then `Cc1n[nH]c(C)c1CCC(=O)N1CCCC(c2ccc(C(=O)O)cc2)C1` (centres undefined), with “inactive”; and `CCOc1ccccc1C1NC(=O)N(CC(=O)Nc2c(C)cccc2Cl)C2=C1C(=O)OC2` (centres undefined), with “inactive”. To `CC1=C[C@@H](CN2CCOCC2)[C@H](C(C)C)C[C@H]1Cc1nnc(-c2ccc([N+](=O)[O-])cc2)o1` belongs 35.5 µM (active).

Take `Cc1ccc(CNC(=O)C2CCN(C(=O)c3ncn4c3COC(c3ccc(F)cc3)C4)CC2)cc1` (centres undefined): the Potency result was “inactive”. To `O=C(Cc1cccnc1)N1CCCC(c2nc(CCOCC3CCCC3)no2)C1` (centres undefined) belongs “inactive”; to `Cc1ccc(-c2cccc(CN3CCCC3C(=O)NCc3ccc(C(F)(F)F)cc3)c2)cc1Cl` (centres undefined), 31.6 µM (active).

As for `COC1CN(C2CCN(C(=O)C3CCC3)CC2)C12CCOCC2` (centres undefined), the Potency result was “inactive”. To `CCNC(=O)O[C@@H]1CO[C@H]2[C@@H]1OC[C@@H]2NC(=O)c1cccc(C(=O)OC)c1` belongs “inactive”; to `O=C(NCc1ccc2c(c1)OCO2)C1CCCN(Cc2cccc(-c3cccs3)c2)C1` (centres undefined), 31.6 µM (active). To `Cc1ccc(F)cc1S(=O)(=O)N1CCn2c(nn(CC3CC3)c2=O)C1` belongs “inactive”; to `COCCN1CCC(N2CCN(S(=O)(=O)c3ccccc3)CC2)C1=O` (centres undefined), “inactive”; to `O=C(NCC1CCN(c2cc(-c3ccc(Cl)cc3)[nH]n2)CC1)c1ccc2nc[nH]c2c1`, 35.5 µM (active). Then `Cc1ccc(-c2cccc(CN3CCCC(NC(=O)c4ccc(Cl)cc4)C3)c2)cc1Cl` (centres undefined), with “inactive”; and `O=C(CCC1CCCN(S(=O)(=O)c2ccc(F)cc2)C1)NC1CCS(=O)(=O)C1` (centres undefined), with “inactive”; and `CNC(=O)[C@@H]1CN(C(=O)c2n[nH]c3ccccc23)C[C@H]1COC`, with “inactive”. `O=C(Nc1cccc(Cl)c1)C1CN(c2ccccc2)C(=O)N1` (centres undefined): the Potency result was “inactive”. To `O=C(Cn1c2c(c(=O)n1Cc1ccccc1)CCN(Cc1ccccc1)C2)NCc1cccc(Cl)c1` belongs “inactive”; to `CC1=C[C@@H](CNCC(C)C)[C@H](C(C)C)C[C@H]1Cc1nc2c(C)cccc2[nH]1`, 39.8 µM (active).

Take `CN1CCC(NC[C@H]2O[C@@H]3C[C@@H](CC(=O)NCc4cnn(C)c4)O[C@@H]3[C@@H]2O)CC1`: the Potency entry was “inactive”.

On to `Cc1noc(C)c1-c1cc2cc(CNC3CCOCC3)oc2c(NC2CCN(C)CC2)n1`, for which the Potency was 39.8 µM (active). To `O=c1[nH]c(C2CCN(Cc3ccccc3)CC2)nc2ccc(F)cc12` belongs “inactive”. Then `COCCNC(=O)N1CCc2nn(Cc3ccccc3)c(=O)n2CC1`, with “inactive”; and `Cc1ccc(C(=O)N2CCC(c3n[nH]c(=O)n3Cc3ccc(F)cc3)CC2)cc1`, with “inactive”; and `COc1ccc(-c2noc(-c3nnn4c3COC(c3ccc(F)cc3)C4)n2)cc1` (centres undefined), with “inactive”. Then `COc1ccc(S(=O)(=O)N2CCCC(Cn3cnc4cccnc43)C2)cc1` (centres undefined), with “inactive”; and `COc1ccc(CNC(=O)C[C@@H]2CCNC[C@@H]2Cc2cc(-c3ccc(C(C)(C)C)cc3)on2)cc1OC`, with 25.1 µM (active); and `O=C(NCC1CCOCC1)C1COc2ccccc2O1` (centres undefined), with “inactive”.

For the compound `COc1ccccc1Nc1ccnc(N2CCC(NC(=O)NC(C)C)CC2)n1`, the Potency entry is “inactive”. To `COc1cccc(NC(=O)c2cnc3n[nH]c(-c4ccc(OC)cc4C)c3n2)c1` belongs 50.1 µM (active). Then `CCc1noc(-c2cn(C3CCN(C(=O)c4ccc(Cl)cc4)C3)nn2)n1` (centres undefined), with “inactive”; and `COc1ccc(N2Cc3c(NCc4cccs4)ncnc3N(C)CC2=O)cc1`, with “inactive”; and `CN(C)C(=O)c1cccnc1OC1CCN(C(=O)c2ccc(Br)o2)C1` (centres undefined), with “inactive”.

Turning to `CN1CCCN(C(=O)c2ccoc2)c2ccccc21`, the Potency result is “inactive”.

`O=C(c1cnccn1)N1CCC[C@H](n2c(=O)n(CC3CC3)c3cccnc32)C1`: the Potency result was “inactive”. Then `COCCn1c2c(c(=O)n1-c1ccccc1)CCN(Cc1cccc(C#N)c1)C2`, with 100 µM (active); and `COc1ccccc1-c1cc(C(=O)N(C)C)nc2c1cnn2C`, with “inactive”; and `COc1ncccc1Nc1ncc(-c2ccccc2)c2c1OCC2`, with “inactive”. To `COc1ccc(-c2cccc(C(=O)NC3CC3)c2)nn1` belongs “inactive”. `CNC(=O)c1cc(C2CC2)nc2onc(C3CCCN(C(=O)OC)C3)c12` (centres undefined): the Potency entry is “inactive”. To `CC(C)(CC(=O)O)CC(=O)N[C@H]1CO[C@H]2[C@@H]1OC[C@@H]2n1nnnc1-c1ccccc1` belongs “inactive”; to `Fc1ccc(CN2CC[C@H](c3nnc(-c4ccccc4F)o3)C2)cc1`, “inactive”; to `O=C(N[C@@H]1CN(c2ncccn2)C[C@H]1CO)c1ccco1`, “inactive”.
